This note sets out measurements from the antibiotic and cytotoxicity screens of Wong et al. (2023).

Among all 39,000 compounds or so, about 3,300 (8.5%) were called active. For the sample, actives were picked, then their nearest neighbours and some compounds at random.

This assay relates to HepG2. Put plainly: cytotoxicity call (relative viability < 0.9). As to conditions: 10 µM.
With `C/C=C(\C)C(=O)O[C@H]1C[C@@H](OC(C)=O)[C@@]2(C(=O)OC)CO[C@H]3[C@@H](O)[C@@](C)([C@]45O[C@@]4(C)[C@H]4C[C@@H]5O[C@H]5OC=C[C@@]54O)[C@H]4[C@]1(CO[C@]4(O)C(=O)OC)[C@@H]32`, the cytotoxicity call was “inactive”.

As for `O=C1CC2(CCNCC2)CN1`, the cytotoxicity call was “inactive”.

For the compound `CN(C)C(=O)Oc1cccc([N+](C)(C)C)c1.[Br-]`, the cytotoxicity call is “inactive”.

Turning to `C[C@H]1CN([C@@H](C)CO)C(=O)CCCn2nncc2CO[C@@H]1CN(C)C(=O)Oc1ccc2ccccc2c1`, the cytotoxicity call is “inactive”.

As for `Cc1nc(N2CCN(C)CC2)ccc1N`, the cytotoxicity call is “inactive”.

In the case of `CC(C)C12OC1C1OC13C1(C)CCC4=C(COC4=O)C1CC1OC13C2O` (configuration not stated), the cytotoxicity call is “active”.

For `CC(=O)N[C@@H]1[C@H](O[C@@H]2O[C@H](C[C@@H](O)[C@H]3O[C@@H](n4ccc(=O)[nH]c4=O)[C@H](O)[C@@H]3O)[C@H](O)[C@H](O)[C@H]2NC(=O)/C=C/CCCCCCCCC(C)C)O[C@@H](CO)[C@H](O)[C@H]1O`, the cytotoxicity call was “active”.

Consider `O=C(c1ccccc1)C12CN3CN(CN(C3)C1)C2`, for which the cytotoxicity call is “inactive”.

Turning to `CC(C)C[C@H](NC(=O)[C@H](CO)NC(=O)CNC(=O)[C@H](CC(C)C)NC(=O)[C@H](CCC(=O)O)NC(=O)[C@H](Cc1ccc(O)cc1)NC(=O)[C@H](CO)NC(=O)[C@H](CC(N)=O)NC(=O)[C@H](Cc1ccccc1)NC(=O)[C@H](CO)NC(=O)[C@@H](N)CSSC[C@H](N)C(=O)N[C@@H](Cc1ccc(O)cc1)C(=O)NCC(=O)N[C@@H](CCCNC(=N)N)C(=O)N[C@@H](CCCCN)C(=O)N[C@@H](CCCCN)C(=O)N[C@@H](CCCNC(=N)N)C(=O)N[C@@H](CCCNC(=N)N)C(=O)N[C@@H](CCC(N)=O)C(=O)N[C@@H](CCCNC(=N)N)C(=O)N[C@@H](CCCNC(=N)N)C(=O)N[C@@H](CCCNC(=N)N)C(=O)O)C(=O)O`, the cytotoxicity call was “inactive”.

Take `O=C(O)/C=C/CO`: the cytotoxicity call is “inactive”.

Take `OCC(O)C1OC2OC(C(Cl)(Cl)Cl)OC2C1O` (configuration not stated): the cytotoxicity call is “inactive”.

For `CC(C)(C)NCC(O)c1cc(Cl)c(N)c(Cl)c1.Cl` (configuration not stated), the cytotoxicity call was “inactive”.

In the case of `CCN(CC)C1CCCCC1`, the cytotoxicity call was “inactive”.

For `N[C@H]1Cc2ccccc2[C@@H]1O`, the cytotoxicity call is “inactive”.

Turning to `Br.CN1C2CC(OC(=O)C(CO)c3ccccc3)CC1C1OC12` (configuration not stated), the cytotoxicity call is “inactive”.

For the compound `CNCC(O)c1ccc(O)cc1.CNCC(O)c1ccc(O)cc1.O=C(O)C(O)C(O)C(=O)O` (configuration not stated), the cytotoxicity call is “inactive”.

As to `NC[C@H](CC(=O)O)c1ccc(Cl)cc1`, the cytotoxicity call was “inactive”.

Turning to `[O-][n+]1ccccc1[S][Zn][S]c1cccc[n+]1[O-]`, the cytotoxicity call was “active”.

In the case of `CC1OC(OC2CC(O)C3(CO)C4C(O)CC5(C)C(C6=CC(=O)OC6)CCC5(O)C4CCC3(O)C2)C(O)C(O)C1O.O.O.O.O.O.O.O.O` (configuration not stated), the cytotoxicity call was “active”.

On to `O=C([O-])c1ccccc1-c1c2cc(Br)c(=O)cc-2oc2[c]([Hg][OH])c([O-])c(Br)cc12.[Na+].[Na+]`, for which the cytotoxicity call was “inactive”.

As for `CN(CC[C@@H](N)CC(=O)N[C@H]1C=C[C@H](n2ccc(N)nc2=O)O[C@@H]1C(=O)O)C(=N)N`, the cytotoxicity call was “inactive”.

For the compound `C[C@@H]1CN([C@@H](C)CO)C(=O)CCCn2cc(nn2)CO[C@H]1CN(C)C(=O)Oc1cccc2ccccc12`, the cytotoxicity call is “inactive”.

Take `C=CC=CCC1=C(C)C(OC(=O)C2C(C=C(C)C)C2(C)C)CC1=O` (configuration not stated): the cytotoxicity call is “inactive”.

Regarding `CC12CCC(=O)C=C1C=CC1C2CCC2(C)C1CCC2(O)CCC(=O)[O-].[K+]` (configuration not stated), the cytotoxicity call was “inactive”.

With `COc1ccc([C@@H](CN)C(C)C)cc1OC`, the cytotoxicity call is “inactive”.

Regarding `COc1ccc(OC)c(C(O)C(C)N)c1.Cl` (configuration not stated), the cytotoxicity call was “active”.

With `C[C@H]1C[C@@H]2CNC[C@@H]2O1`, the cytotoxicity call is “inactive”.

As to `Cc1[nH]c2ccccc2c1CN(C)C`, the cytotoxicity call is “inactive”.

Consider `O=c1[nH]c2cc(N3CCNCC3)ccc2o1`, for which the cytotoxicity call was “active”.

Take `C[C@@H]1CN([C@H](C)CO)C(=O)CCCn2cc(nn2)CO[C@H]1CN(C)C(=O)Oc1cccc2ccccc12`: the cytotoxicity call was “inactive”.

Regarding `O=C1C=C2C=CC3CC2(O1)C1CCCCN31` (configuration not stated), the cytotoxicity call is “active”.

For the compound `O=S(=O)(N[C@H]1CCO[C@]2(CCNC2)C1)C1CC1`, the cytotoxicity call was “inactive”.

Consider `CC(COc1ccc(Oc2ccccc2)cc1)Oc1ccccn1` (configuration not stated), for which the cytotoxicity call was “inactive”.

With `C=C[C@H]1[C@H](O[C@@H]2O[C@H](CO)[C@@H](O)[C@H](O)[C@H]2O)OC=C2C(=O)OCC[C@H]21`, the cytotoxicity call was “inactive”.

On to `C[C@H](CO)N1C[C@H](C)[C@@H](CN(C)C(=O)Oc2ccccc2)OCc2ccccc2-c2c(n(C)c3ccccc23)C1=O`, for which the cytotoxicity call was “inactive”.

As to `O=C1CCCC2C3CCCN4CCCC(CN12)C34` (configuration not stated), the cytotoxicity call is “inactive”.

With `O=[N+]([O-])c1ccc(N(CCO)CCO)c2c1no[n+]2[O-]`, the cytotoxicity call is “active”.

Take `C[C@@H]1CN([C@@H](C)CO)C(=O)c2c(c3ccccc3n2C)-c2ccccc2CO[C@@H]1CN(C)C(=O)Oc1ccccc1`: the cytotoxicity call was “inactive”.

On to `O=C(NCc1ccccn1)[C@]12CNC[C@H]1COC2`, for which the cytotoxicity call was “inactive”.

For `CCOC(OCC)P(=O)(O)CCCN`, the cytotoxicity call was “inactive”.

Consider `C[C@@H]1O[C@@H](O[C@@H]2C[C@@H](O)[C@]3(CO)[C@H]4[C@H](O)C[C@]5(C)[C@@H](C6=CC(=O)OC6)CC[C@]5(O)[C@@H]4CC[C@]3(O)C2)[C@H](O)[C@H](O)[C@H]1O`, for which the cytotoxicity call was “active”.

As to `C[CH2][Hg][S]c1ccccc1C(=O)[O-].[Na+]`, the cytotoxicity call was “active”.

On to `NC1(c2ccccc2F)CCCC1`, for which the cytotoxicity call was “inactive”.

Take `C[C@@H]1CN([C@@H](C)CO)C(=O)CCCn2cc(nn2)CO[C@H]1CN(C)C(=O)Oc1ccc2ccccc2c1`: the cytotoxicity call was “inactive”.

For `C[C@]12CC/C(=N\OCCN)C[C@@H]1C(=O)C[C@@H]1[C@@H]2CC[C@]2(C)C(=O)CC[C@@H]12`, the cytotoxicity call is “inactive”.

As for `CC(=O)O.Cc1cc2c(C(C)C)c(O)c(O)c(C=O)c2c(O)c1-c1c(C)cc2c(C(C)C)c(O)c(O)c(C=O)c2c1O`, the cytotoxicity call was “inactive”.

Turning to `Cc1cc(O)ccc1Cl`, the cytotoxicity call was “active”.

Consider `CN1CCc2cc3c(cc2[C@@H]1O)OCO3`, for which the cytotoxicity call is “inactive”.

Turning to `CCOc1ccc(N2CCNCC2)nn1`, the cytotoxicity call is “inactive”.

For `O=C([O-])Cc1ccccc1.[Na+]`, the cytotoxicity call was “inactive”.

In the case of `Cc1cc([C@@H](C#N)c2ccc(Cl)cc2)c(Cl)cc1NC(=O)c1cc(I)cc(I)c1O`, the cytotoxicity call is “inactive”.

For `CC(C)C12CN3CCN(CC(C3)C1=O)C2`, the cytotoxicity call was “inactive”.

On to `NCCc1ccc([N+](=O)[O-])cc1`, for which the cytotoxicity call is “inactive”.

For the compound `CNC(=O)Oc1ccc2c(c1)C1(C)CCN(C)C1N2C.O=C(O)c1ccccc1O` (configuration not stated), the cytotoxicity call is “active”.

As to `N=C(N)/N=C(\N)Nc1ccc(Cl)cc1`, the cytotoxicity call was “inactive”.

As for `Cc1cc([N+](=O)[O-])cnc1N1CCNCC1`, the cytotoxicity call is “inactive”.

As for `O=C1[O][Pt]2([NH][C@@H]3CCCC[C@H]3[NH]2)[O]C1=O`, the cytotoxicity call was “inactive”.

`O=C1O[C@H]2CN[C@@H]1C2`: the cytotoxicity call was “inactive”.

On to `OC[C@H]1O[C@@H](Oc2ccc(/C=C/c3cc(O)cc(O)c3)cc2O)[C@H](O)[C@@H](O)[C@@H]1O`, for which the cytotoxicity call was “inactive”.

As to `CN(C)[C@@H](CN)c1cn(C)c2ccccc12`, the cytotoxicity call was “inactive”.

On to `Cc1ccc(OC(=O)N(C)C[C@@H]2OCc3ccccc3-c3c(n(C)c4ccccc34)C(=O)N([C@@H](C)CO)C[C@@H]2C)cc1`, for which the cytotoxicity call was “inactive”.

For the compound `O=C1CC[C@@H]2NCC[C@H]2N1`, the cytotoxicity call is “inactive”.

In the case of `Nc1ccc(N2CCNCC2)cc1`, the cytotoxicity call is “inactive”.

Regarding `Cl.Clc1ccc(C(OCCN2CCCCC2)c2ccccc2)cc1` (configuration not stated), the cytotoxicity call was “active”.

As to `CC[C@@]1(O)C[C@H](O[C@H]2C[C@H](N(C)C)[C@H](O)[C@H](C)O2)c2c(cc3c(c2O)C(=O)c2c(O)ccc(O)c2C3=O)[C@H]1C(=O)OC`, the cytotoxicity call was “active”.

As to `CC=C(C)C(=O)OC1CCC2(C)C3CCC4C5(O)CC(O)C6(O)C(CN7CC(C)CCC7C6(C)O)C5(O)CC42OC13O.Cl` (configuration not stated), the cytotoxicity call is “inactive”.

For the compound `O=C(NCc1ccccc1)[C@H]1C[C@H]2CNC[C@H]1O2`, the cytotoxicity call was “inactive”.

As to `NC(=O)c1cn([C@@H]2O[C@H](CO)[C@@H](O)[C@H]2O)c2ncnc(N)c12`, the cytotoxicity call was “active”.

Turning to `CC(C)[C@H]1CNC(=O)C1`, the cytotoxicity call was “inactive”.

Regarding `CC1(C)C(O)CC(O)C2(C)C1CC(=O)C1(C)C2CCC2(C)C(c3ccoc3)OC(=O)C3OC321` (configuration not stated), the cytotoxicity call is “inactive”.

In the case of `CSC1=NN1c1cc(C)nc(N)n1`, the cytotoxicity call is “inactive”.

Turning to `OC1(c2cccnc2)CCNCC1`, the cytotoxicity call was “inactive”.

For `Nc1nnns1`, the cytotoxicity call was “inactive”.

`CC(=O)O[C@@]12CO[C@@H]1C[C@H](O)[C@@]1(C)C(=O)[C@H](O)C3=C(C)[C@@H](OC(=O)[C@H](O)[C@@H](NC(=O)c4ccccc4)c4ccccc4)C[C@](O)([C@@H](OC(=O)c4ccccc4)[C@H]21)C3(C)C`: the cytotoxicity call was “active”.

Consider `O=C(O)C(Cl)Cl`, for which the cytotoxicity call was “inactive”.

Take `C[C@@H]1C(=O)NC[C@H]2CN(CC3CC3)C[C@@H]21`: the cytotoxicity call is “inactive”.

`N#C[C@@]12[C@H]3CC=C[C@@H]1N2CC3` (some centres not stated): the cytotoxicity call is “inactive”.

Turning to `CC1(C)C(=O)C=CC2(C)C1CC(O)C1(C)C2CCC2(C)C(c3ccoc3)OC(=O)C3OC321` (configuration not stated), the cytotoxicity call is “active”.

As to `CC12CCC(O)CC1CCC1C2CC(O)C2(C)C(C3=CC(=O)OC3)CCC12O` (configuration not stated), the cytotoxicity call was “active”.

With `CN1CC(=O)N(c2cccnc2)C[C@]12CCNC2`, the cytotoxicity call is “inactive”.

With `CCC1C2CC3C4N(C)c5ccccc5C45CC(C2C5O)N3C1O` (configuration not stated), the cytotoxicity call is “inactive”.

As to `NC[C@@H](CC(=O)O)c1ccc(Cl)cc1`, the cytotoxicity call is “inactive”.

Turning to `NCCc1nc2ccccc2[nH]1`, the cytotoxicity call was “inactive”.

As to `CC(C(O)c1ccccc1)N(C)C` (configuration not stated), the cytotoxicity call is “inactive”.

For `Br.CN1C2CC(OC(=O)C(CO)c3ccccc3)CC1C(O)C2` (racemic), the cytotoxicity call was “inactive”.

For `Cn1cc(NC(=O)c2cc(NC(=O)CNC(=N)N)cn2C)cc1C(=O)NCCC(=N)N`, the cytotoxicity call is “inactive”.

Consider `CC(=O)O[C@H]1C[C@H](O[C@H]2[C@@H](O)C[C@H](O[C@H]3[C@@H](O)C[C@H](O[C@H]4CC[C@@]5(C)[C@@H](CC[C@H]6[C@@H]5C[C@@H](O)[C@]5(C)[C@@H](C7=CC(=O)OC7)CC[C@]65O)C4)O[C@@H]3C)O[C@@H]2C)O[C@H](C)[C@H]1O[C@@H]1O[C@H](CO)[C@@H](O)[C@H](O)[C@H]1O`, for which the cytotoxicity call is “active”.

For `NCCc1c[nH]c2ccc(OCC(=O)O)cc12`, the cytotoxicity call was “inactive”.

`N#Cc1nn(-c2c(Cl)cc(C(F)(F)F)cc2Cl)c(N)c1S(=O)C(F)(F)F` (configuration not stated): the cytotoxicity call is “active”.

For the compound `COCC(=O)N1[C@@H]2Cn3c(ccc(C4=CCCC4)c3=O)[C@H]1[C@@H](C(=O)OC)[C@@H]2CO`, the cytotoxicity call was “inactive”.

Take `CC12C(=O)OC(=O)C1(C)C1CCC2O1` (configuration not stated): the cytotoxicity call was “active”.

Regarding `[N-]=[N+]=NCc1ccccc1C[C@]1(C(=O)N2CCOCC2)N=C(c2ccc(OCCCO)cc2)O[C@H]1c1ccccc1N=[N+]=[N-]`, the cytotoxicity call was “active”.

On to `C1CO[C@@]2(C1)CCNC2`, for which the cytotoxicity call is “inactive”.

Take `CCOCC(=O)N1C[C@H]2CNC[C@H]2C1`: the cytotoxicity call was “inactive”.

As for `NCCc1ccncc1`, the cytotoxicity call is “inactive”.

`Nc1ccc(-c2ccccc2)cc1`: the cytotoxicity call was “inactive”.

For `NCCNC[C@@H](N)CCCNC(N)=N[N+](=O)[O-].O=CC(F)(F)F`, the cytotoxicity call is “inactive”.

`C=C(C)C1Cc2c(ccc3c2OC2COc4cc(OC)c(OC)cc4C2C3=O)O1` (configuration not stated): the cytotoxicity call is “active”.

Turning to `Cc1cc(O)c2c(=O)c3c(O)cc(O)c4c5c(O)cc(O)c6c(=O)c7c(O)cc(C)c8c1c2c(c34)c(c78)c65`, the cytotoxicity call was “active”.

In the case of `CCOP(=S)(OCC)SCSP(=S)(OCC)OCC`, the cytotoxicity call is “inactive”.

With `CC(=O)N[C@H]1C(=O)NC(=S)N(c2ccccc2)C1=O`, the cytotoxicity call was “inactive”.

For the compound `COc1ccc(OC(=O)N(C)C[C@H]2OCc3ccccc3-c3c(n(C)c4ccccc34)C(=O)N([C@@H](C)CO)C[C@H]2C)cc1`, the cytotoxicity call was “inactive”.
